Screening data deposited in PubChem by National Center for Advancing Translational Sciences (NCATS).
SARS PLP yeast = blocks SARS-CoV papain-like protease in a yeast assay. S. cerevisiae expressing SARS-CoV PLpro, growth rescue. Potency, µM (titrated, usually from 32.9 µM), without a hit: at the top dose activity, positive = growth rescue, most hits filed as activators. actives 0.19% (n = 330,000); calls by dose curve; further: 0% is about no effect; nearly all actives have a fitted effect of over 55% in size
Sm TGR block = S. mansoni TGR enzyme inhibition; Q962Y6; Potency, µM (highest dose often 114 µM), without a hit: at the highest dose activity change, negative = inhibition, hits mostly inhibitors; purified TGR, DTNB reduction, TNB absorbance 405 nm; actives 3% (n = 360,000); AID 485364; further: on the % scale 0 is the no-effect control and ±100 the full control effect; nearly all actives have a fitted effect of over 60% in size
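First, TGR (20 nM dispensed) and NADPH were mixed with compound. Second, a 15 min room-temperature incubation followed. Third, further NADPH and then DTNB were added to start the reaction. Finally, TNB absorbance was monitored kinetically.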
AmpC no deterg = blocks E. coli AmpC beta-lactamase in detergent-free assay. AID 485341. P00811. Potency, µM (top dose mostly 57.1 µM), for the others: at the highest dose activity change, negative = inhibition, hits mostly inhibitors. AmpC nitrocefin hydrolysis, absorbance 480 nm, 0.0001% Triton. actives 0.52% (n = 330,000);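 further: plate controls were no compound for no effect and no enzyme for full effect; nearly all actives have a fitted effect of over 20% in size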
Target sequence (P00811 whole entry, looked up): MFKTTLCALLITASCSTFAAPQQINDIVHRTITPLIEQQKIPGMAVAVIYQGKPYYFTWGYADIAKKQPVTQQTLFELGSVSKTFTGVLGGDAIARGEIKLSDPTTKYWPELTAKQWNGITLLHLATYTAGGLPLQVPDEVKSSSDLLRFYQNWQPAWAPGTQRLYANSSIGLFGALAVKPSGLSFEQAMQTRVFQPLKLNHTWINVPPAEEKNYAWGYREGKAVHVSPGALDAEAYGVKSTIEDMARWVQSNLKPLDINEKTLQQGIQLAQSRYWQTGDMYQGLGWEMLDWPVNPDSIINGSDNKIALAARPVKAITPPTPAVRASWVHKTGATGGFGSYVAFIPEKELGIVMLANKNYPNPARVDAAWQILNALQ
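20 mM phosphate pH 7.0 + 0.01% (detergent screen) or 0.0001% Triton X-100; 5.3 nM AmpC reagent; cpd preinc 15 min RT; nitrocefin (800 uM stock) to start; A480 q20 s × 4 min; Activity was normalised to no-enzyme and no-compound control wells.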
Pf growth 96h = P. falciparum growth inhibition at 96 hour, primary screen for plastid delayed-death inhibitors. P. falciparum luciferase reporter growth, 96 h. Potency, µM (top dose mostly 28.7 µM), without a hit: top-dose activity change, negative = inhibition, usual class: inhibitors. actives 6.9% (n = 320,000); further: on the % scale 0 is the no-effect control and ±100 the full control effect
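P. falciparum expressing integrated firefly luciferase grown in erythrocytes (2% hematocrit, 0.05% parasitemia final) with compounds for 96 hours at 37 C, 5% CO2. Growth inhibition read as loss of luminescence after adding luciferase detection reagent.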
AmpC inh detg = AmpC beta-lactamase inhibition with detergent present. AmpC hydrolysis of nitrocefin, absorbance 480 nm, 0.01% Triton. actives 0.041% (n = 370,000). P00811. AID 485294. Potency, µM (series often up to 114 µM), for the others: at the top dose activity change, negative = inhibition, hits mostly inhibitors;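 further: 0% = no-compound wells and -100% = no-enzyme wells; nearly all actives have a fitted effect of over 25% in size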
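20 mM phosphate pH 7.0 + 0.01% (detergent screen) or 0.0001% Triton X-100; 5.3 nM AmpC reagent; cpd preinc 15 min RT; nitrocefin (800 uM stock) to start; A480 q20 s × 4 min; Activity was normalised to no-enzyme and no-compound control wells.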
Pf growth 48h = inhibits P. falciparum growth in the first generation, 48 h; P. falciparum luciferase growth in erythrocytes, 48 h; Potency, µM (titrated, usually from 28.7 µM), inactives show at the highest dose activity change, negative = inhibition, usual class: inhibitors; actives 5.9% (n = 310,000); AID 504832; further: on the % scale 0 is the no-effect control and ±100 the full control effect
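Luciferase-expressing P. falciparum in infected erythrocytes (2% hematocrit, 0.1% parasitemia final) in RPMI 1640/0.5% Albumax were exposed to compound for 48 hours at 37 C, 5% CO2; growth read as luminescence.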
The depositor's hits bear a star; ! = not active in a repeat; [ ] = dose if it differs, or a comment. Sampled rows, rich in hits. Any-hit rate of the full collection: about 12%. Unless noted, the call rests on the fitted dose curve; in most records, active means well fitted curve in the direction sought with a large enough effect; inconclusive means small, poorly fitted or top-dose-only effect, or another doubt; inactive means no such curve, though single readings can be large; an effect the other way counts as inactive or inconclusive. Potency means the concentration at half of the fitted maximal effect.

Results for C=C1C(=O)O[C@H]2[C@H]1[C@@H](O)CC(=C)[C@@H]1CC(=O)[C@@H](C)[C@H]21 ?
SARS PLP yeast: 0%; Sm TGR block: 22µM*; AmpC no deterg: -17%; Pf growth 96h: inconclusive; AmpC inh detg: inconclusive; Pf growth 48h: inconclusive

What do the screens show for `O=C(c1cccc(NS(=O)(=O)c2ccc(Br)cc2)c1)N1CCN(c2ccccc2O)CC1`?
SARS PLP yeast: 7%; Sm TGR block: -5%; AmpC no deterg: -9%; Pf growth 96h: inconclusive; AmpC inh detg: 5%; Pf growth 48h: inconclusive

How did O=C(N/C(=C/c1cccs1)C(=O)N1CCOCC1)c1cccs1 do in these assays?
SARS PLP yeast: -1%; Sm TGR block: -21%; AmpC no deterg: -12%; Pf growth 96h: 9.3µM*; AmpC inh detg: -1%; Pf growth 48h: -2%

What do the screens show for `COc1ccc(C(CNC(=O)c2cccc([N+](=O)[O-])c2)N2CCOCC2)cc1` (centres undefined)?
Sm TGR block: 0%; AmpC inh detg: 14%

Results for O=C(c1ncn(Cc2ccccc2)c1C(=O)N1CCN(c2ccccc2)CC1)N1CCN(c2ccccc2)CC1 ?
SARS PLP yeast: -4%; AmpC no deterg: 189%

How did O=C(NC(=S)NC1CCCCC1)c1ccccc1 do in these assays?
SARS PLP yeast: 18%; Sm TGR block: 1µM*; AmpC no deterg: -19%; Pf growth 96h: inconclusive; AmpC inh detg: 3%; Pf growth 48h: inconclusive

How did O=C(c1ccc(Cl)cc1)N(c1ccccn1)C1CCCCC1 do in these assays?
SARS PLP yeast: 0%; Sm TGR block: 8%; AmpC no deterg: -4%[2.29 µM]; Pf growth 96h: -42%[5.75 µM]; AmpC inh detg: -12%; Pf growth 48h: -33%[5.75 µM]

How did Cc1cc(C(c2ccc(C)o2)c2ccc(C)o2)c(O)c([N+](=O)[O-])c1 do in these assays?
SARS PLP yeast: -27%; Sm TGR block: 45µM*; AmpC no deterg: -40%; Pf growth 96h: -12%; AmpC inh detg: inconclusive

How did c1ccc(Oc2nc(-c3cccnc3)nc3ccccc23)cc1 do in these assays?
SARS PLP yeast: -1%; Sm TGR block: 7%; AmpC no deterg: 65%; Pf growth 96h: inconclusive; AmpC inh detg: 4%; Pf growth 48h: 10µM*

How did COc1ccccc1-c1nc2c3ccccc3nc(=S)n2[nH]1 do in these assays?
SARS PLP yeast: 1%; Sm TGR block: 3%; AmpC no deterg: -16%; Pf growth 96h: 1.5µM*; AmpC inh detg: -3%; Pf growth 48h: 4.7µM*

How did COc1ccc2c(c1)OC[C@H]1[C@H]2N2C(=O)CN(Cc3ccco3)C(=O)[C@@]2(C)[C@H]1c1ccccc1 do in these assays?
SARS PLP yeast: 3%; Sm TGR block: -33%; AmpC no deterg: 84%; Pf growth 96h: 9.3µM*; AmpC inh detg: 3%; Pf growth 48h: inconclusive

How did COc1cc(-c2cc(C(=O)Nc3ccncc3)c3ccccc3n2)cc(OC)c1OC do in these assays?
SARS PLP yeast: -1%; Sm TGR block: 3%; AmpC no deterg: 166%; Pf growth 96h: 4.1µM*; AmpC inh detg: 0%; Pf growth 48h: 8.3µM*

Results for CCCNC(=O)c1ccc(N2CCC3(CC2)CC(c2ccccc2)=NO3)c(NC(=O)c2cccc(OC)c2)c1 ?
SARS PLP yeast: -10%; Sm TGR block: -4%; AmpC no deterg: -39%; Pf growth 96h: 2.1µM*; AmpC inh detg: -13%; Pf growth 48h: inconclusive

Results for CC(C)N(C)C(=O)C(=O)c1cccn1-c1cccc(Cl)c1C#N ?
SARS PLP yeast: -2%; AmpC no deterg: 4%; Pf growth 96h: -6%; AmpC inh detg: -5%; Pf growth 48h: -5%

What do the screens show for `COc1ccc2cc(CN(CCc3ccccc3)Cc3nnnn3Cc3ccco3)c(=O)[nH]c2c1`?
SARS PLP yeast: -1%; Sm TGR block: inconclusive; AmpC no deterg: 27%; Pf growth 96h: 8%; AmpC inh detg: -7%; Pf growth 48h: 6.6µM*

Results for Cc1nn2c(=O)cc(COC(=O)c3ccccc3NC(=O)C(C)C)nc2s1 ?
Sm TGR block: -3%; AmpC inh detg: 9%

How did O=C(Nc1ccncc1)Nc1ccc(Br)cc1Cl do in these assays?
SARS PLP yeast: 11%; Sm TGR block: -1%; AmpC no deterg: 7.9µM*; Pf growth 96h: 11%; AmpC inh detg: inconclusive; Pf growth 48h: inconclusive

Results for CS(=O)(=O)Nc1ccc(C(=O)Nc2ccccc2Cl)cc1 ?
SARS PLP yeast: 0%; AmpC no deterg: -5%; Pf growth 96h: inconclusive; AmpC inh detg: -2%; Pf growth 48h: 19%

What do the screens show for `S=c1[nH]c2cc3ccccc3cc2[nH]1`?
SARS PLP yeast: -4%; Sm TGR block: 8.9µM*!; AmpC no deterg: -25%; Pf growth 96h: inconclusive; AmpC inh detg: -4%; Pf growth 48h: -1%

How did Cc1ccc(C2=NNC(C(O)C(O)C(O)C(C)O)S2)cc1 (centres undefined) do in these assays?
SARS PLP yeast: 4%; Sm TGR block: 0%; AmpC no deterg: -13%; Pf growth 96h: 91%; AmpC inh detg: 2%

What do the screens show for `CCCCCC(C)NC(=S)NC(=O)c1cc(S(=O)(=O)N2CCOCC2)ccc1C` (centres undefined)?
SARS PLP yeast: 15%; Sm TGR block: -12%; AmpC no deterg: 24%; Pf growth 96h: 12µM*; AmpC inh detg: 2%; Pf growth 48h: inconclusive

How did Cc1ccc(-c2nc3sc4c(c3c(=O)n2N)CCCC4)cc1 do in these assays?
SARS PLP yeast: -14%; Sm TGR block: -18%; AmpC no deterg: -6%; Pf growth 96h: 7.4µM*; AmpC inh detg: 2%

How did O=C(Cc1ccccc1)Nc1ccc(-c2nnc(-c3ccco3)o2)cc1 do in these assays?
SARS PLP yeast: 18%; Sm TGR block: -1%; AmpC no deterg: -13%; Pf growth 96h: 102%; AmpC inh detg: -5%; Pf growth 48h: 23%
